# Measured values as given in PubChem BioAssay (EPA / NIEHS).
# The source made the active and inactive calls. How the source made its calls: active means hit-call score of the fitted dose curve at least 0.9, where 1 is the maximum; inactive means score below 0.9.
# What was measured:
# Settings in all cases: mRNA level, 48 h; actives raise or lower the signal
# [1] = read-out: ATP-citrate lyase (ACLY), ACLY (gene 47); assay: LTEA_HepaRG_ACLY: Life Technologies and Expression Analysis (LTEA) Assay for ATP-citrate lyase (ACLY) using HepaRG (AID 2283466)
# Summary of the method: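 qRT-PCR readout of ACLY transcript after 48 h chemical treatment of HepaRG cells; expression normalized to three housekeeping genes. Eight-point half-log series, highest 100 uM, 0.5% DMSO vehicle. Gain or loss fitted against DMSO baseline.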
# [2] = read-out: Peroxisomal acyl-coenzyme A oxidase 1 (ACOX1) gene, ACOX1 (gene 51); assay: LTEA_HepaRG_ACOX1: Life Technologies and Expression Analysis (LTEA) Assay for Peroxisomal acyl-coenzyme A oxidase 1 (ACOX1) gene using HepaRG (AID 2283467)
# Summary of the method: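 HepaRG, 48 h chemical exposure, 8-pt half-log series from 100 uM top, 0.5% DMSO vehicle, duplicates. Readout: ACOX1 mRNA by Fluidigm qRT-PCR, housekeeping-normalized; bidirectional fit vs DMSO baseline.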
# [3] = read-out: Alkaline Phosphatase, Placental (ALPP) gene, ALPP (gene 250); assay: LTEA_HepaRG_ALPP: Life Technologies and Expression Analysis (LTEA) Assay for Alkaline Phosphatase, Placental (ALPP) gene using HepaRG (AID 2283468);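 on AC50: differentiated human HepaRG liver cells in serum-free induction medium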
# Summary of the method: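 qRT-PCR readout of ALPP mRNA (Fluidigm TaqMan), normalized to ACTB/GAPDH/POLR2A, after 48 h chemical exposure of HepaRG cells; 8-point half-log series, top 100 uM, 0.5% DMSO vehicle. Bidirectional curve fit versus DMSO baseline.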
# [4] = read-out: Bcl-2 (BAX) gene, BAX (gene 581); assay: LTEA_HepaRG_BAX: Life Technologies and Expression Analysis (LTEA) Assay for Bcl-2 (BAX) gene using HepaRG (AID 2283470)
# Summary of the method: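 qRT-PCR read-out of BAX mRNA, normalized to three housekeeping genes, after 48 h chemical exposure of human HepaRG cells in serum-free induction medium; eight-point half-log series, top 100 uM, 0.5% DMSO vehicle; bidirectional fit versus DMSO.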
# [5] = read-out: Alpha-fetoprotein (AFP) gene, AFP (gene 174); assay: LTEA_HepaRG_AFP: Life Technologies and Expression Analysis (LTEA) Assay for Alpha-fetoprotein (AFP) gene using HepaRG (AID 2283472)
# Summary of the method: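 qRT-PCR (Fluidigm TaqMan) readout of AFP transcript, normalized to three housekeeping genes, fitted bidirectionally against 0.5% DMSO baseline. HepaRG cells received chemicals for 48 h in serum-free induction medium, top concentration 100 uM, half-log steps.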
# BCL2L11 (gene 10018) = assay: LTEA_HepaRG_BCL2L11: Life Technologies and Expression Analysis (LTEA) Assay for Bcl-2 (BCL2L11) gene using HepaRG (AID 2283473)
# Summary of the method: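 HepaRG, 48 h exposure, 8-pt half-log series from 100 uM in 0.5% DMSO, duplicates; qRT-PCR (Fluidigm TaqMan) for BCL2L11, housekeeping-normalized; bidirectional curve fit relative to DMSO baseline.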
# [6] = read-out: Apolipoprotein A-V (APOA5) gene, APOA5 (gene 116519); assay: LTEA_HepaRG_APOA5: Life Technologies and Expression Analysis (LTEA) Assay for Apolipoprotein A-V (APOA5) gene using HepaRG (AID 2283474)
# Summary of the method: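 HepaRG, 48 h chemical exposure in serum-free induction medium, 8-pt half-log series (top 100 uM), 0.5% DMSO vehicle, duplicates. Readout: APOA5 mRNA by qRT-PCR, housekeeping-normalized; bidirectional fit vs DMSO baseline.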
# [7] = read-out: Apoptosis regulator Bcl-2 (Homo sapiens) (UniProt P10415); assay: LTEA_HepaRG_BCL2: Life Technologies and Expression Analysis (LTEA) Assay for Bcl-2 gene using HepaRG (AID 2283475);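 further: BCL2 transcript by TaqMan qRT-PCR normalised to ACTB GAPDH and POLR2A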
# Summary of the method: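 qRT-PCR read-out (Fluidigm TaqMan) of BCL2 transcript, normalised to three housekeeping genes, after 48 h chemical exposure of HepaRG cells; 8-point half-log series, top 100 uM, 0.5% DMSO vehicle. Gain or loss of signal fitted relative to DMSO baseline.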
# [8] = read-out: adenosine kinase (ADK) gene, ADK (gene 132); assay: LTEA_HepaRG_ADK: Life Technologies and Expression Analysis (LTEA) Assay for adenosine kinase (ADK) gene using HepaRG (AID 2283471)
# Summary of the method: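 ADK expression quantified by qRT-PCR, normalised to three housekeeping genes, after 48 h exposure of HepaRG cells to eight concentrations (top 100 uM, half-log steps, duplicate, 0.5% DMSO). Up- or down-regulation fitted relative to vehicle.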
# Chain of Apoptosis regulator Bcl-2 (Homo sapiens) (P10415 whole entry, looked up): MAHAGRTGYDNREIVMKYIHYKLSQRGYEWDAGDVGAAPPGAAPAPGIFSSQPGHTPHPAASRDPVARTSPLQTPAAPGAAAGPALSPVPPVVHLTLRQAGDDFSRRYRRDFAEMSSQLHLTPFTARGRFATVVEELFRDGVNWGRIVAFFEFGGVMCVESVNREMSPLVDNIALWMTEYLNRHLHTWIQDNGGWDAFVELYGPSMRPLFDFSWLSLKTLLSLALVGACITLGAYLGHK
Compound,outcome [1],outcome [2],outcome [3],outcome [4],outcome [5],outcome (BCL2L11 (gene 10018)),outcome [6],outcome [7],outcome [8],AC50 [3]
CCCCCCOC(=O)c1ccccc1C(=O)OCCCCCC,inactive,inactive,inactive,inactive,inactive,inactive,inactive,inactive,–,–
Nc1ccc(-c2ccc(N)cc2)cc1,inactive,inactive,inactive,inactive,inactive,inactive,inactive,inactive,inactive,–
CN(C)c1nc(=O)n(C2CCCCC2)c(=O)n1C,inactive,inactive,–,inactive,inactive,inactive,inactive,inactive,–,12.5 µM (active)
c1cc2ccc3cccc4ccc(c1)c2c34,inactive,inactive,inactive,inactive,inactive,inactive,inactive,inactive,inactive,–
CN(C)CCO,inactive,inactive,inactive,inactive,inactive,inactive,inactive,inactive,inactive,–
Cc1ccc(O)c(C)c1,inactive,inactive,inactive,inactive,inactive,inactive,inactive,inactive,–,–
CCOCCOC(C)=O,inactive,inactive,inactive,inactive,inactive,inactive,inactive,inactive,–,–
ClC(Cl)=C(c1ccc(Cl)cc1)c1ccc(Cl)cc1,inactive,inactive,inactive,inactive,inactive,inactive,inactive,inactive,–,–
